Experimental data as given in paper PMC11995724, “Antibiotic target discovery by integrated phenotypic and activity-based profiling of electrophilic fragments” (Cell chemical biology, 2025).
The campaign covered roughly 3,200 compounds. About 110 (3.4%) showed an effect of 50% or more. What follows is part of a selection rich in strong results, with near analogues and random picks from the rest.

The molecules below were run on T1, V. cholerae SAD30. Settings: relative growth, OD600, LB; 25 µM; inhibitor.
T1 construct: SAD30
Design: species or system S. aureus MSSA476 (TSB) or V. cholerae SAD30 (LB); 384-well bacterial growth screen at 25 uM, OD600 relative to DMSO control

Compound | % of control remaining [%]
Cc1noc(C)c1CN(C)C(=O)CCl [5-G06, 2-chloro-N-[(3,5-dimethyl-1,2-oxazol-4-yl)methyl]-N-methylacetamide] | 92.4661
O=C1CCc2cc(C(=O)CCl)ccc2N1 [10-M03, 6-(2-chloroacetyl)-1,2,3,4-tetrahydroquinolin-2-one] | 23.534
COc1ccc(C2=NN(C(=O)CCl)C(c3ccco3)C2)cc1 (stereo not drawn) [4-N19, 2-chloro-1-[5-(furan-2-yl)-3-(4-methoxyphenyl)-4,5-dihydro-1H-pyrazol-1-yl]ethan-1-one] | 106.103
C=CC(=O)N1CCC(C(=O)NC2CCCc3cc(F)ccc32)CC1 (stereo not drawn) [2-K18, N-(6-fluoro-1,2,3,4-tetrahydronaphthalen-1-yl)-1-(prop-2-enoyl)piperidine-4-carboxamide] | 78.153
CC(Cl)C(=O)N1CCN(C(=O)C(F)(F)F)C2(CCCCC2)C1 (stereo not drawn) [7-K06, 2-chloro-1-[1-(2,2,2-trifluoroacetyl)-1,4-diazaspiro[5.5]undecan-4-yl]propan-1-one] | 75.3345
CC(Cl)C(=O)Nc1ccccc1C#N (stereo not drawn) [6-A11, 2-chloro-N-(2-cyanophenyl)propanamide] | 96.0091
O=C1C=CC(=O)N1c1cnccn1 [10-P07, 1-(pyrazin-2-yl)-2,5-dihydro-1H-pyrrole-2,5-dione] | 97.4089
O=C(CCl)c1ccc(C(F)(F)F)cc1 [10-B10, 2-chloro-1-[4-(trifluoromethyl)phenyl]ethan-1-one] | 79.174
O=C(CCl)c1cc(Cl)sc1Cl [10-D16, 2-chloro-1-(2,5-dichlorothiophen-3-yl)ethan-1-one] | 21.5079
CN(c1ccc(C(=O)CCl)cc1)S(C)(=O)=O [10-F19, N-[4-(2-chloroacetyl)phenyl]-N-methylmethanesulfonamide] | 14.0269
C=CC(=O)Nc1cc(Cl)cc(C)c1OC [1-E16, N-(5-chloro-2-methoxy-3-methylphenyl)prop-2-enamide] | 87.145
COCCNC(=O)C(C#N)=Cc1sccc1C [9-M17, 2-cyano-N-(2-methoxyethyl)-3-(3-methylthiophen-2-yl)prop-2-enamide] | 85.9959
C=CC(=O)NCC(c1c(F)cccc1F)N1CC(C)OC(C)C1 (stereo not drawn) [1-I13, N-[2-(2,6-difluorophenyl)-2-(2,6-dimethylmorpholin-4-yl)ethyl]prop-2-enamide] | 82.5112
O=C(CCl)c1ccc2c(c1)-c1ccccc1C2 [10-H17, 2-chloro-1-(9H-fluoren-3-yl)ethan-1-one] | 91.4865
CC(Cl)C(=O)N1CCN(S(=O)(=O)c2ccccc2)CC1 (stereo not drawn) [6-B12, 1-[4-(benzenesulfonyl)piperazin-1-yl]-2-chloropropan-1-one] | 88.4254
COc1ccccc1N1C(=O)C=CC1=O [10-O10, 1-(2-methoxyphenyl)-2,5-dihydro-1H-pyrrole-2,5-dione] | 26.0277
O=C(CCl)N(Cc1nc(C2CCCCCC2)no1)C1CC1 [7-B16, 2-chloro-N-[(3-cycloheptyl-1,2,4-oxadiazol-5-yl)methyl]-N-cyclopropylacetamide] | 80.2247
C=CC(=O)N(C)CC(=O)NCc1c(O)nnc(C)c1C [2-I20, N-({[(3-hydroxy-5,6-dimethylpyridazin-4-yl)methyl]carbamoyl}methyl)-N-methylprop-2-enamide] | 95.9085
O=C(CCl)c1ccc(NC(=O)c2ccccc2)cc1 [10-B06, N-[4-(2-chloroacetyl)phenyl]benzamide] | 21.5079
Cc1cccc2[nH]cc(C(=O)CCl)c12 [10-H09, 2-chloro-1-(4-methyl-1H-indol-3-yl)ethan-1-one] | 100.526
CC(=O)N1c2ccc(C(=O)CCl)cc2CC1C (stereo not drawn) [10-I20, 1-(1-acetyl-2-methyl-2,3-dihydro-1H-indol-5-yl)-2-chloroethan-1-one] | 84.473
NC(=O)CCc1ccc(C(=O)CCl)cc1 [10-I03, 3-[4-(2-chloroacetyl)phenyl]propanamide] | 70.7578
C=CC(=O)NCc1cn([C@@H]2COC[C@H]2OC)nn1 [1-J17, N-({1-[(3R,4S)-4-methoxyoxolan-3-yl]-1H-1,2,3-triazol-4-yl}methyl)prop-2-enamide] | 85.0523
C=CC(=O)N1CCCn2cccc2C12CCOCC2 [1-A22, 1-{2',3',4',5'-tetrahydrospiro[oxane-4,1'-pyrrolo[1,2-a][1,4]diazepin]-2'-yl}prop-2-en-1-one] | 107.922

Compound | % of control remaining [%]
CN(c1ccccc1)S(=O)(=O)c1cccc(NC(=O)CCl)c1 [4-H04, 2-chloro-N-{3-[methyl(phenyl)sulfamoyl]phenyl}acetamide] | 111.106
O=C(CCc1ccccc1)NC1CCN(C(=O)CCl)CC1 [5-L08, N-[1-(2-chloroacetyl)piperidin-4-yl]-3-phenylpropanamide] | 100.704
CC(Cl)C(=O)c1ccc(NS(C)(=O)=O)cc1 (stereo not drawn) [10-A08, N-[4-(2-chloropropanoyl)phenyl]methanesulfonamide] | 98.4999
O=C(CCl)c1c(-c2ccc(F)cc2)[nH]c2ccccc12 [10-P04, 2-chloro-1-[2-(4-fluorophenyl)-1H-indol-3-yl]ethan-1-one] | 95.8504
CC(Cl)C(=O)Nc1ccccc1[N+](=O)[O-] (stereo not drawn) [4-G18, 2-chloro-N-(2-nitrophenyl)propanamide] | 96.0966
C=CCNC(=O)C(C#N)=Cc1cccc2ccccc12 [9-L10, 2-cyano-3-(naphthalen-1-yl)-N-(prop-2-en-1-yl)prop-2-enamide] | 88.3073
CCCn1c(C)cc(C=C(C#N)C(=O)N2CCC2)c1C [8-L08, 2-(azetidine-1-carbonyl)-3-(2,5-dimethyl-1-propyl-1H-pyrrol-3-yl)prop-2-enenitrile] | 60.707
Cc1cc(C(=O)CCl)co1 [10-A13, 2-chloro-1-(5-methylfuran-3-yl)ethan-1-one] | 114.397
CC(C)N(Cc1ccc(N(C)C)cc1)C(=O)CCl [5-E06, 2-chloro-N-{[4-(dimethylamino)phenyl]methyl}-N-(propan-2-yl)acetamide] | 100.2
O=C1C=CC(=O)N1c1ccc2ccccc2c1 [10-D07, 1-(naphthalen-2-yl)-2,5-dihydro-1H-pyrrole-2,5-dione] | 22.2872
O=C1C=CC(=O)N1c1ccc(OC(F)(F)F)cc1 [10-J19, 1-[4-(trifluoromethoxy)phenyl]-2,5-dihydro-1H-pyrrole-2,5-dione] | 30.0799
c1nc(N2CCSSCC2)c2c3c(sc2n1)CCCC3 [10-M22, 3-(1,2,5-dithiazepan-5-yl)-8-thia-4,6-diazatricyclo[7.4.0.0,2,7]trideca-1(9),2,4,6-tetraene] | 79.3298
COc1ccc(Cl)cc1CNC(=O)CCl [6-A16, 2-chloro-N-[(5-chloro-2-methoxyphenyl)methyl]acetamide] | 95.2507
CC1Cc2cc(C(=O)CCl)ccc2N1S(C)(=O)=O (stereo not drawn) [10-A04, 2-chloro-1-(1-methanesulfonyl-2-methyl-2,3-dihydro-1H-indol-5-yl)ethan-1-one] | 89.6162
CC(Cl)C(=O)Nc1sccc1C(N)=O (stereo not drawn) [5-C21, 2-(2-chloropropanamido)thiophene-3-carboxamide] | 107.429
Cc1cccc(NC(=O)NC(=O)CCl)c1C [4-D21, 3-(2-chloroacetyl)-1-(2,3-dimethylphenyl)urea] | 104.033
CCn1cc(N2C(=O)C=CC2=O)cn1 [10-I21, 1-(1-ethyl-1H-pyrazol-4-yl)-2,5-dihydro-1H-pyrrole-2,5-dione] | 56.731
CC(=O)Nc1ccc(C(=O)CCl)cc1 [10-O12, N-[4-(2-chloroacetyl)phenyl]acetamide] | 74.4983
COc1cc([N+](=O)[O-])ccc1N1C(=O)C=CC1=O [10-H13, 1-(2-methoxy-4-nitrophenyl)-2,5-dihydro-1H-pyrrole-2,5-dione] | 24.625
N#Cc1cc([N+](=O)[O-])ccc1NC(=O)CCl [4-O09, 2-chloro-N-(2-cyano-4-nitrophenyl)acetamide] | 91.611
CC(C)NC(=O)C(C#N)=Cc1cccs1 [8-H15, 2-cyano-N-(propan-2-yl)-3-(thiophen-2-yl)prop-2-enamide] | 71.0401
Cc1ccc(CC(=O)CCl)cc1 [10-O13, 1-chloro-3-(4-methylphenyl)propan-2-one] | 100.058
O=C(CCl)c1c[nH]c2ccc(F)cc12 [10-O11, 2-chloro-1-(5-fluoro-1H-indol-3-yl)ethan-1-one] | 23.3781
CC(C)c1ccc(CC(=O)CCl)cc1 [10-I17, 1-chloro-3-[4-(propan-2-yl)phenyl]propan-2-one] | 115.644
